A selection: hits, their analogues and other compounds. The true share with any hit is near 19%.
HT1080-NT tox: qHTS for induction of synthetic lethality in tumor cells producing 2HG: qHTS for the HT-1080-NT fibrosarcoma cell line; HT-1080-NT fibrosarcoma viability, CellTiter-Glo ATP luminescence, 48 h; Potency, µM (top dose mostly 46.1 µM), actives largely listed as cytotoxic; 1.6% of 360,000 active; AID 686970, 2013;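 further: NT is the 2HG producing partner of a matched IDH1 knockdown line; nearly all actives have a fitted effect of over 55% in size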
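750 cells/well, RPMI + 5% FBS; 2 h settle, compound pin-transfer, 48 h at 37 degrees C. CellTiter-Glo 10 min RT, luminescence. Normalized to DMSO and media-only wells.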
DT40 TDP1 CPT: qHTS for Inhibitors of human tyrosyl-DNA phosphodiesterase 1 (TDP1): qHTS in cells in presence of CPT. chicken DT40 Tdp1-/-;hTDP1 cells + 20 nM CPT, ATP luminescence, 48 h. Potency, µM (doses to about 46.2 µM), actives largely listed as inhibitors. 12% of 420,000 active; further: nearly all actives have a fitted effect of over 55% in size
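Chicken DT40 Tdp1-/- cells stably complemented with human TDP1 were seeded at 400 cells/well in medium containing 20 nM camptothecin, exposed to pin-transferred compounds, and grown at 37 °C for at least 48 hr. Viability was read as ATP luminescence.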
HT1080 IDH1KD tx: qHTS for induction of synthetic lethality in tumor cells producing 2HG: qHTS for the HT-1080-IDH1KD cell line. HT-1080 IDH1 knockdown viability, ATP luminescence, 48 h. Potency, µM (doses to about 46.1 µM), usual class: cytotoxic. 2% of 360,000 active
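Using the IDH1-knockdown HT-1080 line run in the same batch and compound series as the NT line, viability after 48 h at 37 °C was determined by CellTiter-Glo luminescence and expressed as % activity.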
IL-1B inflam inh: qHTS for Inhibitors of Inflammasome Signaling: IL-1-beta AlphaLISA Primary Screen; 4.7% of 360,000 active; activity change, % at 57.5 µM; AID 743279, 2014; THP-1 LPS/ATP IL-1B secretion, AlphaLISA, 16 h; hits give low values; in the data active means activity change below about -50%; inconclusive means mostly about -30% to -49%
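Secreted IL-1B measured by AlphaLISA bead assay after 16 h compound exposure of THP-1 cells; compounds (final up to 57.5 uM) added 1 h before LPS (250 ng/mL) and ATP (1.25 mM) stimulation; lower signal means less secretion.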
DT40 TDP1 no CPT: qHTS for Inhibitors of human tyrosyl-DNA phosphodiesterase 1 (TDP1): qHTS in cells in absence of CPT | DT40 Tdp1-/- hTDP1 cells, no CPT, ATP luminescence, 48 h | Potency, µM (titrated, usually from 46.2 µM), usual class: inhibitors | 15% of 420,000 active; further: nearly all actives have a fitted effect of over 55% in size
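No-CPT arm: Tdp1-/-;hTDP1 DT40 cells (400/well) plus compounds, incubated ≥48 hr at 37 °C. Readout CellTiter-Glo luminescence.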
A number is an active result; – = inactive; ? = inconclusive; · = no result shown; ! = not confirmed by another sample; [ ] = another dose, or the depositor's remark. Unless noted, the call rests on the fitted dose curve; in most records, active means well fitted curve in the direction sought with a large enough effect; inconclusive means small, poorly fitted or top-dose-only effect, or another doubt; inactive means no such curve, though single readings can be large; an effect the other way counts as inactive or inconclusive.

SMILES | HT1080-NT tox | DT40 TDP1 CPT | HT1080 IDH1KD tx | IL-1B inflam inh | DT40 TDP1 no CPT
C[C@@H]1C[C@H]2[C@@H]3CCC4=CC(=O)C=C[C@]4(C)[C@@]3(F)[C@@H](O)C[C@]2(C)[C@@]1(O)C(=O)COC(=O)c1cccc(S(=O)(=O)O)c1 | · | – | · | · | –
COc1ccc(-n2cnc3cc(C(=O)NCCN4CCOCC4)ccc32)cc1 | – | – | – | – | –
CCCN1CNc2c(c(=O)[nH]c(=S)n2CCc2ccccn2)C1 | – | – | – | · | –
COc1ccc2c(c1)[nH]c1c(Cl)ncnc12 | – | ? | – | -95 | ?
Cc1cccc2cc3c(NC(=O)c4ccccn4)nn(C)c3nc12 | ? | ? | ? | – | 9.2µM
OC(c1ccc(F)cc1)c1nc(-c2ccc(Cl)cc2)cs1 (stereo not drawn) | ? | ? | ? | – | ?
CCOc1ccccc1CN1CCc2nc(N3CCN(c4ccccc4F)CC3)ncc2C1 | · | 16µM | · | · | 21µM
CCOc1ccc(/C=N/Nc2cc(N3CCOCC3)ncn2)c(O)c1 | ? | 5.8µM | 2.31µM | – | 5.8µM
Cc1cc(-n2c(C)nc3ccccc3c2=O)ccc1NC(=O)c1cccc([N+](=O)[O-])c1C | · | 13µM | · | · | 6.5µM
COc1cccc(CNc2nn[nH]n2)c1OC | – | – | – | – | –
COc1cc(=O)n2c(c1C(=O)N(C)C(C)c1ccco1)CCN(C(=O)c1ccc(C(C)=O)cc1)CC2 (stereo not drawn) | · | – | · | · | –
Cc1cc(C)cc(CN2CCOc3ccc(CN4CCC(O)(c5cccnc5)CC4)cc3C2)c1 | · | –[9.04 µM] | · | · | ?
Cc1ccc(NC(=O)C2CCN(S(=O)(=O)c3ccc(N4CCCC4=O)cc3)CC2)cc1Cl | ? | 5.8µM | ? | – | 4.1µM
COCc1c(C(=O)NCC(c2ccco2)N2CCCC2)oc2ccccc12 (stereo not drawn) | – | – | – | – | ?
COc1ccc(S(=O)(=O)Nc2ccc(Cc3ccncc3)cc2)cc1C | ? | 13µM | – | ? | ?
Cc1ccc(/C=C2/NC(=O)N(Cc3ccccc3)C2=O)s1 | – | ? | – | – | –
C[C@@H]1CN([C@H](C)CO)C(=O)c2cccc(NC(=O)NC3CCCCC3)c2O[C@@H]1CN(C)C(=O)Nc1ccc(C(F)(F)F)cc1 | ? | 16µM | ? | -67 | ?
C/C(=N\Nc1nc2c(s1)CCCC2)c1ccccc1 | ? | 16µM | ? | – | 15µM
O=S(=O)(Nn1cnnc1)c1ccc(F)cc1 | – | – | – | – | –
COc1ccccc1NC1=C(NC(C)=O)C(=O)c2ccccc2C1=O | ? | 18µM | ? | – | ?
CCn1nc(NS(=O)(=O)c2ccc(NC(C)=O)cc2)c2cc3cc(C)ccc3nc21 | – | – | – | – | –
Cc1cnc(CNc2ccnc(-c3cccnc3)n2)cn1 | · | – | · | · | –
CCNc1ccc(S(=O)(=O)N2CCOCC2)cc1NCC(=O)Nc1cccc(Br)c1 | – | 7.3µM | – | – | 2.6µM
COc1ccc(CNc2nc(=S)[nH]c3cc(OC)c(OC)cc23)cc1 | – | – | – | – | ?
CCOC(=O)c1c(NC(=O)c2cc(-c3ccc(Cl)cc3)on2)sc(C)c1C | · | – | · | · | –
SMILES | HT1080-NT tox | DT40 TDP1 CPT | HT1080 IDH1KD tx | IL-1B inflam inh | DT40 TDP1 no CPT
O=C(CSc1nc2c([nH]c3ccccc32)c(=O)n1-c1ccc(Cl)cc1)N1CCCC1 | · | – | · | · | –
Cc1cc(N2CCN(C)CC2)n2cc(-c3ccc(F)cc3)nc2n1 | – | – | – | – | ?
COc1ccc(CCNC(=O)C2=CCN(S(=O)(=O)c3ccc(F)cc3)CC2)cc1OC | – | – | – | – | –
COC(=O)C(C)N1C(=O)S/C(=C/c2cc(C)n(-c3ccccn3)c2C)C1=O (stereo not drawn) | – | ? | – | – | 16µM
Cc1ccc(NC(=O)c2nnn(-c3cccc(C(F)(F)F)c3)c2N)cc1 | – | – | – | – | –
COc1cc(/C=N/NC(=O)c2cc(-c3cccs3)nc3ccccc23)ccc1O | – | 9.2µM | ? | – | 9.2µM
NC(=S)NN=C(Cc1ccccc1)Cc1ccccc1 | – | 5.8µM | – | – | 3.66µM
CCOC(=O)C1(CCc2ccccc2)CCN(Cc2cc(OC)c(OC)cc2OC)CC1 | ? | 20.6µM | – | -53.8 | 20.6µM
COc1c2occc2c(OC)c2c(=O)cc(C(F)(F)F)oc12 | – | – | – | – | –
CCN(C(=O)COC(=O)CCC(=O)c1ccc(Cl)cc1)c1c(N)n(Cc2ccccc2)c(=O)[nH]c1=O | – | 18µM | – | – | 23µM
CCOC(=O)C1=C(CC)Nc2ccccc2N=C1NC(=O)c1ccc(C)c(S(=O)(=O)N2CCOCC2)c1 | – | 16µM | – | – | ?
C=CCn1c(COc2ccccc2F)nnc1SCC(=O)c1c[nH]c2ccccc12 | – | 25.9µM | – | – | 23.1µM
COc1ccc(NC(C)=O)cc1NC(C)C(=O)Nc1ccc(S(=O)(=O)N2CCCCC2)cc1 (stereo not drawn) | – | – | – | – | –
COc1cccc(C(C)(O)c2nc(-c3cnc4ccccc4c3)cs2)c1 (stereo not drawn) | – | 16µM | ? | – | 18µM
CC(C)CNC(=O)c1ccc(COc2ccc(Cl)cc2Cl)o1 | – | 14.6µM | – | ? | 20.6µM
Cc1ccc(/C=c2\sc3n(c2=O)CN(c2cccc(Br)c2)CN=3)o1 | – | – | – | -51 | –
Cc1ccc(NS(=O)(=O)c2ccc(C(=O)N3CCOCC3)cc2)cc1 | – | ? | – | – | ?
C[C@H](CO)N1C[C@H](C)[C@@H](CN(C)C(=O)Nc2ccc(C(F)(F)F)cc2)Oc2c(NC(=O)C3CCCCC3)cccc2C1=O | – | ? | – | -58 | ?
CCN(CC)S(=O)(=O)c1ccc(N2CCN(c3ccccc3O)CC2)nc1 | ? | ? | – | – | 21µM
CN(C)c1ccc(N2C(=NC(=O)CCC3CCCC3)SC3CS(=O)(=O)CC32)cc1 (stereo not drawn) | – | – | – | – | –
Clc1ccc(N/N=C/c2cccnc2)cc1 | ? | 18µM | ? | -62 | 16µM
CO[C@H]1CN(C)C(=O)c2ccc(NC(=O)C3CCC3)cc2OC[C@H](C)N(Cc2ccccn2)C[C@@H]1C | – | – | – | – | –

Screening results (PubChem)
